Laboratory results from PubChem BioAssay AID651871 (Sanford-Burnham Center for Chemical Genomics, 2012).
Several values for one entry are separate records, joined by “and”; a condition that tells them apart may be missing. Equal entries are not always repeated.

System: HL-1
Test: cardiomyocyte survival under oxidative or metabolic stress – cell-based, panel, H9c2 and HL-1, ATP luminescence, set 2, SAR follow-up (AID 651871);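 note: cells exposed to stressor for 2 h before ATP readout; reference of the scale not given here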
Settings: H9c2/HL-1 cardiomyocytes, 2-deoxyglucose stress, with 2-deoxyglucose; run 7, at 79 µM (top of the series)

SMILES	activity (protection/inhibition)
CCOC(=O)c1cccc(NC(=O)CNC(=O)c2cc(-c3cc(OC)c(OC)c(OC)c3)nc3ccccc23)c1	54.3%
COc1ccc2nc(-c3cc(OC)c(OC)c(OC)c3)cc(C(=O)NCC(=O)Nc3ccc(C(C)=O)cc3)c2c1	38%
COc1ccc2c(c1OC)C(=O)N1c3ccccc3C(=O)N(Cc3cccc(Cl)c3Cl)C21 (stereo not drawn)	48.9% and 20.1% and -9.92%
